From PubChem BioAssay (Tox21)
Records with an inconclusive call do not appear. Calls of active or inactive are those of the source. Unless noted, calls follow the shape of the full dose curve.

Legend:
[1] = Nuclear factor erythroid 2-related factor 2/antioxidant responsive element (Nrf2/ARE) small molecule agonists: qHTS cell viability counter screen in human keratinocytes (AID 1919968; active = well fitted curve in the direction sought with a large enough effect in the repeat runs; an effect the other way counts as inactive or inconclusive; also: nearly all actives have a fitted effect of over 55% in size)
How it was run: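 Viability counter-screen: KeratinoSens reporter cells, DMSO-delivered compounds, 23 h at 37 C, CellTiter-Fluor fluorescence.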

[2] = Nuclear factor erythroid 2-related factor 2/antioxidant responsive element (Nrf2/ARE) small molecule agonists: luciferase reporter gene qHTS assay in human keratinocytes (AID 1919969); also: nearly all actives have a fitted effect of over 35% in size
[3] = biological target: Gonadotropin-releasing hormone receptor (Homo sapiens) (UniProt P30968); test: Human gonadotropin-releasing hormone receptor (GnRHR) small molecule agonists, calcium flux assay in GnRHR-HEK293 cells (AID 1920063); also: nearly all actives have a fitted effect of over 35% in size
Gonadotropin-releasing hormone receptor (Homo sapiens), sequence (P30968 whole entry, looked up): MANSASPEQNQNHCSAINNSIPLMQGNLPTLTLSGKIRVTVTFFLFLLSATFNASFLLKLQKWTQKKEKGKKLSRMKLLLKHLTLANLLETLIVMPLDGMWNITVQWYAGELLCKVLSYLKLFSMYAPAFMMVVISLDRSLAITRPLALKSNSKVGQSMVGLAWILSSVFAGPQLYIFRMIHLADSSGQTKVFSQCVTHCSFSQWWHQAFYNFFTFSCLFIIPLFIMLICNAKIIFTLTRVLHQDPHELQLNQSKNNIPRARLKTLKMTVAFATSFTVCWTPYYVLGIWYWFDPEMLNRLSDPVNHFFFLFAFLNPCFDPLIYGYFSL
How it was run: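 Tox21-format agonist screen using human GnRHR-expressing HEK293 cells and a fluorescent calcium dye; kinetic 3-min fluorescence reading after compound addition, 15-point concentration series run in triplicate.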

[4] = biological target: KiSS-1 receptor (Homo sapiens) (UniProt Q969F8); test: Human kisspeptin (KISS1R) small molecule agonists, calcium flux assay in KISS1R-HEK293 cells (AID 1920064; active = well fitted curve in the direction sought with a large enough effect in the repeat runs; an effect the other way counts as inactive or inconclusive)
KiSS-1 receptor (Homo sapiens), sequence (Q969F8 whole entry, looked up): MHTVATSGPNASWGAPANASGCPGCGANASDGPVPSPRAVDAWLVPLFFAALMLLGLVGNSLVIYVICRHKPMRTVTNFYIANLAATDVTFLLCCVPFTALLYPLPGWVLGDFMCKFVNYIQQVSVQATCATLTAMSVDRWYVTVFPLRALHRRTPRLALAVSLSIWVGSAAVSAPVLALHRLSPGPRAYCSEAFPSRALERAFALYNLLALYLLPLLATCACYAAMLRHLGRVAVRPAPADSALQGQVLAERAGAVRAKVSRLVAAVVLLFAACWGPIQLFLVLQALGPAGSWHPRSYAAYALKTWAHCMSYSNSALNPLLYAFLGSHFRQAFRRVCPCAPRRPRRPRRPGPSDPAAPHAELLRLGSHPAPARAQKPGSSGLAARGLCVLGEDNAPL
How it was run: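 Intracellular calcium mobilization in KISS1R-HEK293 cells was recorded by fluorescence (Ex/Em 480/540) for 3 min following compound addition to cells pre-loaded 1 h with calcium dye.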

[5] = G protein-coupled receptor (GPCR) small molecule agonists, calcium flux assay: HEK293 wild type cell line counter screen (AID 1920065)
How it was run: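 In this agonist-mode screen, ATP is the positive control and DMSO the vehicle. Cells grow 18 h before a 1 h dye incubation at 37 C; signal is taken at Ex/Em 480/540 over 3 min.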

[6] = p53 small molecule agonists, cell-based qHTS assay with human liver microsomes: qHTS cell viability counter screen (AID 1963579); also: nearly all actives have a fitted effect of over 45% in size
How it was run: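 Cytotoxicity counter screen: p53RE-bla, 4,000 cells/well; 5 h settle, 37 C/5% CO2; cpd + HLM 0.5 mg/mL + NADPH 0.5 mg/mL (final); 16 h, 37 C; CellTiter-Glo, 30 min RT, luminescence.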

[7] = p53 small molecule agonists, cell-based qHTS assay with rat liver microsomes: qHTS cell viability counter screen (AID 1963580); also: nearly all actives have a fitted effect of over 45% in size
How it was run: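 Viability is assessed in parallel with the p53 reporter read: HCT-116 p53RE-bla cells receive compounds plus rat microsomes and NADPH (0.5 mg/mL final apiece), incubate 16 h at 37 C, and then CellTiter-Glo luminescence is recorded.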

[8] = p53 small molecule agonists, cell-based qHTS assay: qHTS cell viability counter screen (AID 1963581); also: nearly all actives have a fitted effect of over 45% in size
How it was run: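 Compounds are pinned onto HCT-116 p53RE-bla cells and left 16 h at 37 C. Following the reporter FRET read, ATP is quantified by CellTiter-Glo luminescence after 30 min at room temperature.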

[9] = biological target: 5-hydroxytryptamine receptor 2A (Homo sapiens) (UniProt P28223); test: 5-hydroxytryptamine receptor 2A (HTR2A) small molecule antagonists, cell-based qHTS assay (AID 1963586); also: nearly all actives have a fitted effect of over 45% in size
5-hydroxytryptamine receptor 2A (Homo sapiens), sequence (P28223 whole entry, looked up): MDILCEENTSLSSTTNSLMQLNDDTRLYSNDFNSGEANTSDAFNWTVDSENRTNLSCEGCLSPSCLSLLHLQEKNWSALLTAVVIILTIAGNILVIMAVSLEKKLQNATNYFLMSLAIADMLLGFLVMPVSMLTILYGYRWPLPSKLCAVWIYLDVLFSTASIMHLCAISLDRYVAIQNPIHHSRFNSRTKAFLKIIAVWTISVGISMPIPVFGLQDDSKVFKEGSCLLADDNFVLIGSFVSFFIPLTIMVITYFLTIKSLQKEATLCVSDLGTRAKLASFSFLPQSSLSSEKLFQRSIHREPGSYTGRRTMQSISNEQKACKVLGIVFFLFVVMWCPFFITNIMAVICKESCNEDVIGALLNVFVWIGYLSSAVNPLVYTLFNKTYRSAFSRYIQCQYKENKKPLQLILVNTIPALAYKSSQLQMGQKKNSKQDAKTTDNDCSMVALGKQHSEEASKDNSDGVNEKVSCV
How it was run: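 Antagonist-mode intracellular calcium assay: DOI (4 nM) added after 5 min compound pre-incubation at room temperature to dye-loaded HTR2A-CHO cells. Fluorescence followed for 3 min, sampled every second.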

[10] = biological target: 5-hydroxytryptamine receptor 2A (Homo sapiens) (UniProt P28223); test: 5-hydroxytryptamine receptor 2A (HTR2A) small molecule agonists, cell-based qHTS assay (AID 1963587); also: nearly all actives have a fitted effect of over 30% in size
How it was run: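 CHO cells stably expressing human HTR2A, plated 18 h, loaded with calcium dye 1 h at 37 C. Agonist mode: compounds added and intracellular calcium fluorescence recorded kinetically for 2 min at 1 sec intervals.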

[11] = biological target: Muscarinic acetylcholine receptor M1 (Homo sapiens) (UniProt P11229); test: Cholinergic receptor muscarinic 1 (CHRM1) small molecule antagonists, cell-based qHTS assay (AID 1963588); also: nearly all actives have a fitted effect of over 40% in size
Muscarinic acetylcholine receptor M1 (Homo sapiens), sequence (P11229 whole entry, looked up): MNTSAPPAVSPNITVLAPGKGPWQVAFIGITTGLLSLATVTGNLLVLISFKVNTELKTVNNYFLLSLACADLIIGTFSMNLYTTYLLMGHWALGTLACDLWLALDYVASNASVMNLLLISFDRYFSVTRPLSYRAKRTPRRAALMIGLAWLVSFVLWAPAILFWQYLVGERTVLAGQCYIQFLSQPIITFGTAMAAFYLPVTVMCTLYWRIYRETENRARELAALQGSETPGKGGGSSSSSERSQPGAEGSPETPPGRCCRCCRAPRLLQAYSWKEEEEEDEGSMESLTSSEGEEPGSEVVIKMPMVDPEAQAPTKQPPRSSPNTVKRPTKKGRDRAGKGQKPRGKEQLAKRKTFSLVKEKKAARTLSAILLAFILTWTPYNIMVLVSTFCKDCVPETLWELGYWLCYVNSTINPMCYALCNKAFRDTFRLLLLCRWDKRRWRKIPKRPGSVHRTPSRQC
How it was run: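 CHRM1-CHO calcium-flux assay, antagonist mode. Cells were seeded 18 h, dye-loaded 1 h at 37 C and given compound for 5 min at RT, then acetylcholine was added at 50nM. FDSS fluorescence was read 3 min; 15 concentrations, three runs.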

[12] = biological target: Muscarinic acetylcholine receptor M1 (Homo sapiens) (UniProt P11229); test: Cholinergic receptor muscarinic 1 (CHRM1) small molecule agonists, cell-based qHTS assay (AID 1963589); also: nearly all actives have a fitted effect of over 35% in size
How it was run: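 Stable CHRM1-CHO cells (human receptor) were incubated 18 h, dye-loaded for 1 h at 37 C and exposed to test compounds for agonist activity, with calcium-dependent fluorescence followed kinetically.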

[13] = cAMP Responsive Elements (CRE) small molecule agonists, cell-based qHTS assay (AID 1963590)
How it was run: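 FRET-based beta-lactamase readout (LiveBLAzer B/G, 2 h RT) quantified CRE activation in HEK 293T CRE-bla cells after 3 h treatment with DMSO-dissolved compounds.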

[14] = cAMP Responsive Elements (CRE) small molecule antagonists, cell-based qHTS assay (AID 1963591; active = well fitted inhibition curve with a large enough effect in the signal ratio in the repeat runs, not every such curve was filed as active; the % refers to the signal ratio)
How it was run: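 qHTS in CRE-bla HEK 293T cells: compound in DMSO, then 0.25 uM NKH477 (final), 3 h at 37 °C/5% CO2; beta-lactamase FRET read-out after 2 h substrate incubation.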

[15] = biological target: Beta-2 adrenergic receptor (Homo sapiens) (UniProt P07550); test: Adrenergic beta2 receptor (ADRB2) small molecule antagonists, cell-based qHTS assay (AID 1963592); also: series mostly up to about 92 µM; nearly all actives have a fitted effect of over 50% in size
Beta-2 adrenergic receptor (Homo sapiens), sequence (P07550 whole entry, looked up): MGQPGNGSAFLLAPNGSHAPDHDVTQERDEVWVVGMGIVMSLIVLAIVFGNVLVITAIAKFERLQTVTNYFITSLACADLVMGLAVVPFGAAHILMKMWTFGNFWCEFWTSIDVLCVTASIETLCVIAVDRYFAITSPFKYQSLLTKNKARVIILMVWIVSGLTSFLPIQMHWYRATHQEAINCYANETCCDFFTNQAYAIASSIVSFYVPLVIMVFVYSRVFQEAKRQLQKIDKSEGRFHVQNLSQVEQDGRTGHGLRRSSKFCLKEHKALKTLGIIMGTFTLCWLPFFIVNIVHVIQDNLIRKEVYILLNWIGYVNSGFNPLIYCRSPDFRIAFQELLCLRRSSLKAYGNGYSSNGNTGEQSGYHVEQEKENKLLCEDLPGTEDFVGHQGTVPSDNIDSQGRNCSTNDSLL
How it was run: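 Cells (CHO, stable ADRB2 overexpression) incubated 18-20hr at 37C; compounds added from DMSO; agonist mix (1nM isoproterenol, 100uM IBMX, 25uM Ro-20-1724) added; 0.5hr RT; d2-cAMP and anti-cAMP-cryptate added; 1hr RT; 665/615 nm read.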

[16] = biological target: Beta-2 adrenergic receptor (Homo sapiens) (UniProt P07550); test: Adrenergic beta2 receptor (ADRB2) small molecule agonists, cell-based qHTS assay (AID 1963593);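 also: CHO cells stably overexpressing human ADRB2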
How it was run: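 CHO cells stably over-expressing ADRB2 were plated overnight at 37C, then dosed with compounds plus a stimulation mix containing 100uM IBMX and 25uM Ro-20-1724 for 0.5hr at room temperature. cAMP was measured by HTRF competition, 1hr.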

[17] = biological target: D(2) dopamine receptor (Homo sapiens) (UniProt P14416); test: Dopamine D2 receptor (DRD2) small molecule agonists, cell-based qHTS assay (AID 1963594); also: nearly all actives have a fitted effect of over 35% in size
D(2) dopamine receptor (Homo sapiens), sequence (P14416 whole entry, looked up): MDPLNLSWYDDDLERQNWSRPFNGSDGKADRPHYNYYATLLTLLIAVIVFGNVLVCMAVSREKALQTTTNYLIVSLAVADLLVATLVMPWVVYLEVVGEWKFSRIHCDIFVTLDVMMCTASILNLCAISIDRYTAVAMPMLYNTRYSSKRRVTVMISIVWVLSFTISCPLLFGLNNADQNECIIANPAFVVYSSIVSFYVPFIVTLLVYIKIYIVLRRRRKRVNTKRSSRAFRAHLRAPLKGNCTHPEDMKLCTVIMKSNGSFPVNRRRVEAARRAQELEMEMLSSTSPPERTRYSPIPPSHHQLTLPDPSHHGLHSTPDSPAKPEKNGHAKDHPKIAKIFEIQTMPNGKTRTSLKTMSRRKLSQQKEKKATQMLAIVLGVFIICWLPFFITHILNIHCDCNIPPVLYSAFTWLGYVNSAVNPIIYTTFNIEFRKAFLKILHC
How it was run: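 HEK293 cells stably expressing human DRD2, pre-treated with PDE inhibitor Ro20-1724 (0.1 mM final) and compound 10 min at room temperature, then stimulated with NKH477 (200nM […]) for 30 min. cAMP read by HTRF (665/620 nm).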

[18] = biological target: D(2) dopamine receptor (Homo sapiens) (UniProt P14416); test: Dopamine D2 receptor (DRD2) small molecule antagonists, cell-based qHTS assay (AID 1963595; active = well fitted inhibition curve with a large enough effect in the signal ratio in the repeat runs, with a control signal flat; the % refers to the signal ratio)
How it was run: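 Readout: HTRF cAMP, cAMP-d2 competing with cellular cAMP for anti-cAMP cryptate, read after 1 h. Cells: DRD2-HEK293. Conditions: 0.1 mM Ro20-1724, 12 nM quinpirole, 200 nM NKH477, 30 min RT.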

[19] = p53 small molecule agonists, cell-based qHTS assay with rat liver microsomes (AID 1963578)
How it was run: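 Cells carrying a p53 response element–beta-lactamase reporter were plated and rested 5 h, then dosed with compound in DMSO plus rat liver microsomes and NADPH, each at 0.5 mg/mL final. After 16 h at 37 C, LiveBLAzer substrate was added for 2 h.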

[20] = p53 small molecule agonists, cell-based qHTS assay (AID 1963582; active = well fitted activation curve with a large enough effect in the signal ratio in the repeat runs, not every such curve was filed as active; the % refers to the signal ratio)
How it was run: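 Agonist activity was scored from beta-lactamase FRET fluorescence in p53RE-bla cells treated 16 h at 37 C with compounds in DMSO, substrate incubation being 2 h at room temperature.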

Measured: Potency

CCN(CC)C(=O)c1cccc(C)c1
not listed: [19] | [20]
inactive: all other assays above

O=C(O)CCCC[C@@H]1SC[C@@H]2NC(=O)N[C@@H]21
not listed: [12] | [19] | [20]
inactive: all other assays above

O=C(OCc1ccccc1)c1ccccc1
not listed: [19] | [20]
inactive: all other assays above

NC(N)=O
not listed: [11] | [19] | [20]
inactive: all other assays above

CC(C)c1cccc(C(C)C)c1
not listed: [18] | [19] | [20]
inactive: all other assays above

Brc1nc2ccccc2s1
not listed: [7] | [10]
inactive: all other assays above

O=C(O)[C@H](O)[C@@H](O)[C@H](O)[C@H](O)CO
not listed: [16] | [17] | [19] | [20]
inactive: all other assays above

CN1CCC[C@H]1c1cccnc1
not listed: [9] | [10] | [11] | [12] | [19] | [20]
inactive: all other assays above

CCCCCCCCCCCCCCCCCC(=O)OCC(O)CO (stereo unspecified)
not listed: [12] | [14] | [19] | [20]
inactive: all other assays above

CCCCCC1=CCCC1=O
not listed: [12] | [19] | [20]
inactive: all other assays above

COc1ccc(NC(C)=O)cc1N
not listed: [16] | [19] | [20]
inactive: all other assays above

C1CCCNCC1
not listed: [19] | [20]
inactive: all other assays above

COc1cc(O)c(C(=O)c2ccccc2)cc1S(=O)(=O)O
not listed: [19] | [20]
inactive: all other assays above
